Experimental data as given in PubChem BioAssay AID504389 (National Center for Advancing Translational Sciences (NCATS), 2011).
Inconclusive results are not listed. Calls of active or inactive are those of the source. Calls come from the whole dose curve; as a rule, active = well fitted curve in the direction sought with a large enough effect; inconclusive = small, poorly fitted or top-dose-only effect, or effect the other way, or another doubt; inactive = no such curve, though single readings can be large or run the other way.

The compounds below were run against Thyrotropin receptor (Homo sapiens) (UniProt P16473) (assay: qHTS Assay for Antagonists of the Thyroid Stimulating Hormone Receptor: SAR for Probe). Settings: HEK293-TSHR, TSH-stimulated cAMP HTRF, 2 h; series mostly up to 57.5 µM; activity change, negative = inhibition: at the top concentration.
Thyrotropin receptor (Homo sapiens), sequence (P16473 whole entry, looked up): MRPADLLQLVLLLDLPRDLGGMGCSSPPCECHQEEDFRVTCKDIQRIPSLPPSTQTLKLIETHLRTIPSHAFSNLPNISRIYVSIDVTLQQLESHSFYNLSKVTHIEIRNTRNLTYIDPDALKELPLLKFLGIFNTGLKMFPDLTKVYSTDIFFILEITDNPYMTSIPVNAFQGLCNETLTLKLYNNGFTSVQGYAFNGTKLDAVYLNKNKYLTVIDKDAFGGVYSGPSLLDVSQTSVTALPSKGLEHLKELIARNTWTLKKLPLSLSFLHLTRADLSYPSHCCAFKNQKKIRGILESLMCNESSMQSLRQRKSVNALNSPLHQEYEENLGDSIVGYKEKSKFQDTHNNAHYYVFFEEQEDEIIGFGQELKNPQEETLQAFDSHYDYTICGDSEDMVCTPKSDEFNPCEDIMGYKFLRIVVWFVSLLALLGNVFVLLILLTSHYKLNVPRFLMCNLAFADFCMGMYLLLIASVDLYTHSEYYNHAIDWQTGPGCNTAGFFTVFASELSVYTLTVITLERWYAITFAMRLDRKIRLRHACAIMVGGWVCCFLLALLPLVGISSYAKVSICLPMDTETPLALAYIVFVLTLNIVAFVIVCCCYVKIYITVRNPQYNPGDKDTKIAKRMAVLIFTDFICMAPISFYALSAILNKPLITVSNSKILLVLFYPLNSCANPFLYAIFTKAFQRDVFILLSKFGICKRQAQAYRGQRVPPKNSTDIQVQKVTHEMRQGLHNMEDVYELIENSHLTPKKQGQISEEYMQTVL
Description: TSH is an alpha/beta heterodimeric glycoprotein hormone secreted from the anterior pituitary gland which belongs to the glycoprotein hormone family. The actions of TSH are mediated by a seven-transmembrane receptor, which upon TSH binding couples preferentially to the G-alpha (s) protein (Gs), resulting in activation of adenylate cyclase and increase in cyclic adenosine 3', 5' monophosphate (cAMP). The TSH receptor (THSR) is mainly expressed in thyroid follicular cells and regulates their growth and function. This cell based assay was conducted on a TSHR transfected HEK 293 cell line, measuring cAMP stimulation using antibody-based Homogeneous Time Resolved Fluorescence (HTRF). Our goal is to identify small molecules that will inhibit (antagonize) the thyroid-stimulating hormone receptor (TSHR), a member of the 7 transmembrane-spanning receptor (7TMR) family of cell surface receptors. TSHR-mediated hyperthyroidism is important in thyroid pathology. The development of small molecule antagonists of TSHR may lead to therapeutic approaches for TSHR-mediated hyperthyroidism caused by constitutively activating mutations or stimulating auto-antibodies associated with Graves' disease. Graves' disease is the leading cause of hyperthyroidism and is caused by autoantibodies that stimulate TSHR (TsAbs) causing thyroid growth and unregulated overproduction of thyroid hormones and existing treatments have liabilities (agranulocytosis). In addition, TSHRs are known to be expressed in multiple extrathyroidal tissues including bone, brain, kidney, testis, fat and cells of the immune system but the role of the TSHR in these tissues is not clear. Therefore, TSHR antagonists/inverse agonists could be used as probes of extrathyroidal TSHR function. Finally, TSHR inverse agonists, which are a subclass of antagonists that inhibit agonist-independent (or basal or constitutive) TSHR signaling, could be used to inhibit TSH-independent signaling in patients with recurrent or metastatic thyroid cancer who are receiving thyroid hormone to suppress TSH. The present assay presents confirmation data for analogues of series of interest in the primary screening assay.
An anti cAMP antibody contains a fluorescent cryptate tag (excitation 337 nm; emission 620 nm) and the acceptor is cAMP-d2 (excitation 620 nm; emission 665 nm). When antibody and cAMP-d2 interact and are excited by a 337 nm light, a FRET occurs resulting in emission at 665 nm. The assay is competition between cAMP-d2 and cAMP (from the cell lysate). The homogeneous protocol allows for one step dispense after stimulation that is automation friendly. Step, Parameter, Value, Description 1, Cells, 3 uL, 2000 TSHR freshly harvested cells/well 1536 TC treated White solid bottom plate (Cells resuspended in 10 mM HEPES buffered HBSS and 70 uM RO 20-1724) 2, Compound, 23 nL, Libraries and controls 3, Compound, 1 uL, EC80 TSH (4 nM final) 4, Time, 2 hours, 37C 5, Reagent, 2 uL, cAMP antibody diluted 1:20 in lysis buffer 6, Time, 30 minutes, Room temperature 7, Detector, HTRF settings, Viewlux

Activity change, negative = inhibition, inactive:
COc1ccc(C2Nc3ccccc3C(=O)N2Cc2ccccc2)cc1COc1ccccc1OC (configuration not stated) -0.288%
COc1ccc(C2Nc3ccccc3C(=O)N2Cc2ccncc2)cc1COc1c(C)cc(NC(C)=O)cc1C (configuration not stated) -2.14%
COc1ccc(C=O)cc1COc1ccc(NC(C)=O)cc1 -1.52%
COc1ccc(C2Nc3ccccc3C(=O)N2Cc2cccc(OC)c2OC)cc1COc1c(C)cc(NC(C)=O)cc1C (configuration not stated) -4.15%
COc1cc(C2Nc3ccccc3C(=O)N2Cc2ccccc2)ccc1OCc1ccc(NC(C)=O)cc1 (configuration not stated) 0.705%
O=C1c2ccccc2NC(c2ccccc2O)N1Cc1ccccc1 (configuration not stated) 2.98%
COc1ccc(C2Nc3ccccc3C(=O)N2Cc2ccccc2)cc1COc1c(C)cccc1C (configuration not stated) -8.19%
